PubChem BioAssay
Active and inactive are the calls of the source. Unless noted, how the calls were made is not given here.

What was measured:
[1] = A549 cell viability effects, profiling panel, calcein-AM fluorescence, 48 h, basal (AID 1162); conditions: higher = more signal; further: test concentration not given here
[2] = adipocyte viability effects, profiling panel, cell-based, 3T3-L1 adipocytes, calcein-AM fluorescence, 48 h, basal (AID 1163); conditions: 3T3-L1 adipocytes viability, higher = more signal; further: test concentration not given here
[3] = HepG2 cell viability effects, profiling panel, calcein-AM fluorescence, 48 h, basal (AID 1164); conditions: higher = more signal; further: test concentration not given here
[4] = MM1S cell viability effects, profiling panel, calcein-AM fluorescence, 48 h, basal (AID 1165); conditions: higher = more signal;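 further: viability of MM1S multiple myeloma cells under basal unstimulated conditions; test concentration not given here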
[5] = basal RPMI8226 viability, no added stimulus, profiling panel, cell-based, calcein-AM fluorescence, 48 h, PK04 Diversity Set (AID 1166); conditions: RPMI8226 myeloma viability, higher = more signal;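 further: cells grown under basal conditions without added stimulus; test concentration not given here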
[6] = basal HepG2 mitochondrial membrane potential changes, profiling panel, cell-based, JC-1 fluorescence, 24 h, 100 nL compound (AID 1167); conditions: higher = more signal; further: test concentration not given here
[7] = basal 3T3-L1 adipocyte mitochondrial potential changes, profiling panel, cell-based, JC-1 fluorescence, 3T3-L1 adipocytes, 24 h, 100 nL compound (AID 1168); conditions: JC-1 mitochondrial fluorescence, higher = more signal, called active from +8 up or from −8 down; further: test concentration not given here
[8] = basal RPMI8226 mitochondrial membrane potential changes, profiling panel, cell-based, JC-1 fluorescence, 24 h, 100 nL compound (AID 1169); conditions: RPMI8226 myeloma, JC-1 mitochondrial potential fluorescence, higher = more signal; further: test concentration not given here
[9] = basal MM1S mitochondrial membrane potential changes, profiling panel, cell-based, JC-1 fluorescence, 24 h, 100 nL compound (AID 1170); conditions: higher = more signal; further: test concentration not given here
[10] = A549 lung cancer cell viability effects, profiling panel, resazurin fluorescence, 24 h, PK04 Diversity Set (AID 1171); conditions: higher = more signal, called active from +8 up or from −8 down; further: test concentration not given here
[11] = HepG2 liver cancer cell viability effects, profiling panel, resazurin fluorescence, 24 h, PK04 Diversity Set (AID 1172); conditions: higher = more signal; further: test concentration not given here
[12] = basal S. cerevisiae growth modulation, no modifier, primary screen, OD600, strain BY4716, 24 h, basal condition (AID 1173); conditions: OD600, 24 h, higher = more signal, called active from +8 up or from −8 down
[13] = MM1S myeloma cell viability, profiling panel, resazurin fluorescence, basal, 24 h, PK04 Diversity Set (AID 1174); conditions: higher = more signal, called active from +8 up or from −8 down;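 further: MM1S multiple myeloma cell line; test concentration not given here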
[14] = molecular target: Dihydroorotate dehydrogenase (quinone), mitochondrial (Plasmodium falciparum (isolate 3D7)) (UniProt Q08210); experiment: PfDHODH enzyme inhibitors, primary screen, biochemical, C-terminal His tag, absorbance 600 nm (AID 1175); conditions: DCIP absorbance 600 nm, higher = more signal, called active from +8 up or from −8 down;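 further: recombinant parasite enzyme with a five histidine tag at its C terminus; test concentration not given here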
Dihydroorotate dehydrogenase (quinone), mitochondrial (Plasmodium falciparum (isolate 3D7)), sequence (Q08210 whole entry, looked up): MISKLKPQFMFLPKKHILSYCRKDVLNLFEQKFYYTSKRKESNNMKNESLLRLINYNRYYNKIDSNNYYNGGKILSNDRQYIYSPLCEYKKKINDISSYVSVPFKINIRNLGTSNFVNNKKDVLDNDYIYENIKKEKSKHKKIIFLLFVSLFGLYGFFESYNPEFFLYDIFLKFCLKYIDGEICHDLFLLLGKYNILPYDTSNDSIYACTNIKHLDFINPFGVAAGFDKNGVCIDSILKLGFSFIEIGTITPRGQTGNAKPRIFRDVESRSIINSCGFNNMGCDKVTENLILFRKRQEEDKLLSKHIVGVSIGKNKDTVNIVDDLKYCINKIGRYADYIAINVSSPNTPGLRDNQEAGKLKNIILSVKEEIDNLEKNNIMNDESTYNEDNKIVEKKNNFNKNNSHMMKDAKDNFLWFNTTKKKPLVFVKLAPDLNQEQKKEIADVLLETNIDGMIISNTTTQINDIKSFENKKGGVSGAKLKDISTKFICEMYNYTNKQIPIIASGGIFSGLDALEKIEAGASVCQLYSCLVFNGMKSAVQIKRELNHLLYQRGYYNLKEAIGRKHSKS

[15] = P. aeruginosa biofilm formation inhibitors, primary screen, strain PAO1, LB-PBS medium, absorbance 600 nm (AID 1176); further: test concentration not given here; conditions: P. aeruginosa PAO1 growth/biofilm, A600, 12 h; higher = more signal
[16] = S. cerevisiae RM11-1a growth modifiers, primary screen, strain RM11-1a, OD600, basal, 24 h (AID 1177); conditions: OD600, 24 h, higher = more signal, called active from +8 up or from −8 down;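 further: cultures grown under basal conditions with no added stressor; test concentration not given here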
[17] = E. coli acrAB mutant growth effects, primary screen, E. coli filamentation inducers, strain DRC39, OD650, 24 h (AID 1178); conditions: higher = more signal, called active from +8 up or from −8 down;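 further: growth measured as culture turbidity by optical density at 650 nm; test concentration not given here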
[18] = E. coli acrAB mutant growth effects, primary screen, E. coli filamentation inducers, strain DRC39, OD650, 48 h (AID 1179);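 further: screen aims at cell division blockers that make cells filament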; conditions: E. coli DRC39 delta-acrAB growth, higher = more signal, called active from +8 up or from −8 down
[19] = RPMI8226 myeloma cell viability, profiling panel, resazurin fluorescence, basal, 24 h, PK04 Diversity Set (AID 1180); conditions: higher = more signal;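 further: RPMI8826 multiple myeloma cell line at 5000 cells per well; test concentration not given here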
[20] = molecular target: E3 ubiquitin-protein ligase XIAP (Homo sapiens) (UniProt P98170); experiment: XIAP binders, primary screen, biophysical, small-molecule microarray, fluorescence 635 nm (AID 1181); conditions: small-molecule microarray binding, higher = more signal;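 further: score merges 667 nm emission and signal to noise over triplicate slides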
E3 ubiquitin-protein ligase XIAP (Homo sapiens), sequence (P98170 whole entry, looked up): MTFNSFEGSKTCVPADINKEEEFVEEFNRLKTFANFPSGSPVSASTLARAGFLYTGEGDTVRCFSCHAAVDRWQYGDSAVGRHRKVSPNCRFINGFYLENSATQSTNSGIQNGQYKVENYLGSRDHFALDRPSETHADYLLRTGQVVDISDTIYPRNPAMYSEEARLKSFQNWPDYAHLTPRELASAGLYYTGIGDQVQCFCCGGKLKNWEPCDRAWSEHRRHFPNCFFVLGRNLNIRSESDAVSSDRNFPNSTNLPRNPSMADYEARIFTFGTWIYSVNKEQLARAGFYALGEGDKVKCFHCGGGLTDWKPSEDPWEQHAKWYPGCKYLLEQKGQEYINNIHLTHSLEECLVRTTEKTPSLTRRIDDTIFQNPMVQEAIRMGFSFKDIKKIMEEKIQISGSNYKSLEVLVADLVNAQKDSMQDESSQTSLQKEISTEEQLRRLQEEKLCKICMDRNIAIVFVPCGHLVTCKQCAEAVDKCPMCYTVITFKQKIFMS

Structure (SMILES)	z-score [1]	z-score [2]	z-score [3]	z-score [4]	z-score [5]	z-score [6]	z-score [7]	z-score [8]	z-score [9]	z-score [10]	z-score [11]	z-score [12]	z-score [13]	composite z-score [14]	z-score [15]	z-score [16]	z-score [17]	z-score [18]	z-score [19]	composite z-score [20]
O=C(CS)NCCCCCCNC(=O)[C@@H]1C[C@@H]2C(=O)NCC(=O)N2[C@@H]1c1ccc(O)cc1	0.622	0.182	0.435	0.21	1.06	0.677	0.138 (inactive)	0.391	-0.386	-0.746 (inactive)	0.263	-0.185 (inactive)	0.426 (inactive)	-0.757 (inactive)	0.171 (inactive)	-1.97 (inactive)	0.858 (inactive)	1.62 (inactive)	0.0464	-0.02
C=CCC(OC(C)=O)[C@@H]1[C@@H](N(Cc2cccc3ccccc23)C(=O)Cc2ccc(F)cc2)c2cc(OCCCO)ccc2N1C(=O)c1ccc(-c2ccccc2)cc1 (stereo not given in full)	-0.546	0.905	0.111	0.867	-0.61	1.35	-0.389 (inactive)	-0.104	0.302	0.736 (inactive)	-0.271	0.388 (inactive)	-0.0279 (inactive)	0.366 (inactive)	0.231 (inactive)	-0.163 (inactive)	-0.386 (inactive)	-0.0169 (inactive)	0.336	0.0623
COCCOC(=O)N1C(=O)[C@@]2(c3cc(C#CC4=CCCCC4)ccc31)[C@H](C(=O)N1CCCCCCC1)[C@H]1C(=O)O[C@H](c3ccccc3)[C@H](c3ccccc3)N1[C@@H]2c1ccc(OCCO)cc1	0.382	1.74	-0.214	-0.774	-0.779	0.225	-3.07 (inactive)	-0.674	-1.14	-0.223 (inactive)	0.111	-0.145 (inactive)	-0.341 (inactive)	-1.9 (inactive)	2.26 (inactive)	1.16 (inactive)	-0.427 (inactive)	-0.311 (inactive)	0.169	0.144
COC(=O)[C@@]1(Cc2ccccc2)[C@H]2c3cc(C(=O)N(C)C)n(CCn4cc([N+](=O)[O-])nc4C)c3C[C@H]2CN1C(=O)c1ccccc1	-0.461	0.297	-1.17	0.506	0.911	0.547	0.0518 (inactive)	-0.0192	0.377	-0.0815 (inactive)	0.002	0.815 (inactive)	-0.271 (inactive)	-0.831 (inactive)	1.41 (inactive)	-0.68 (inactive)	-0.211 (inactive)	0.145 (inactive)	0.413	1.01
C=C[C@@H](C)[C@@H](OC(=O)Nc1ccc(SC)cc1)c1ccc(OCCO)cc1	-0.555	0.248	-1.37	-1.08	-0.425	-2.54	-0.75 (inactive)	-0.15	-0.434	0.491 (inactive)	0.627	-3.68 (inactive)	-0.682 (inactive)	0.05 (inactive)	0.119 (inactive)	0.296 (inactive)	-0.68 (inactive)	-0.504 (inactive)	0.0167	0.0879
C=C(/C(=C/C[C@@H](OC(=O)c1ccncc1)c1cccc(OCCO)c1)c1cnc2ccccc2c1)C(C)C	0.509	1.55	0.0856	-2.52	-0.467	1.42	-0.45 (inactive)	-0.533	0.817	0.128 (inactive)	-0.118	-1.48 (inactive)	-0.59 (inactive)	-5.68 (inactive)	1.86 (inactive)	0.152 (inactive)	-0.192 (inactive)	-0.284 (inactive)	0.0866	0.227
COCCOC(=O)N1C(=O)[C@@]2(c3ccccc31)[C@H](c1ccccc1OCCO)N1[C@H](c3ccccc3)[C@H](c3ccccc3)OC(=O)[C@H]1[C@@H]2C(N)=O	-1.59	0.61	-1.85	-3.32	-4.57	-0.88	-0.27 (inactive)	-1.15	-1.21	-1.78 (inactive)	-0.704	1.82 (inactive)	-2.78 (inactive)	0.565 (inactive)	2.07 (inactive)	1.98 (inactive)	0.322 (inactive)	-0.528 (inactive)	-4.57	-0.288
CN(C)CCCCCCNC(=O)[C@@H]1C[C@@H]2C(=O)N[C@@H](CCCCN)C(=O)N2[C@@H]1c1ccc(O)cc1	1.4	0.576	-0.521	0.56	-0.345	-0.695	-0.625 (inactive)	-0.273	-1	-0.3 (inactive)	-0.0356	-1.56 (inactive)	1.79 (inactive)	-0.0587 (inactive)	1.63 (inactive)	-0.63 (inactive)	0.739 (inactive)	-1.59 (inactive)	0.659	3.51
